{"source": "PubChem BioAssay AID2546", "about": "(National Center for Advancing Translational Sciences (NCATS), 2010)", "note": "Screen size: about 310,000 compounds; about 11,000 (3.5%) were called active. Roughly 8% stayed inconclusive and do not appear here. Calls come from the whole dose curve; as a rule, active = well fitted inhibition curve with a large enough effect; inconclusive = small, poorly fitted or top-dose-only effect, or effect the other way; inactive = flat fitted curve, though single readings scatter. What follows is part of a selection rich in actives, with near analogues and random picks from the rest. Entries that show only a call come without a potency. Potency is the fitted concentration of half-maximal effect."}
{"experiment": "VP16 counterscreen qHTS for inhibitors of ROR gamma transcriptional activity;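 note: Gal4-VP16 expression switched on by copper sulfate through the metallothionein promoter; nearly all actives have a fitted effect of over 50% in size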", "settings": "Drosophila S2 Gal4-VP16 UAS-luciferase, luminescence, 20 h; series mostly up to 53.6 µM"}
{"smiles": "COc1cc(C(=O)N2CCN(C3CCC(C)CC3)CC2)cc(OC)c1OC", "note": "(centres undefined)", "Potency": "inactive"}
{"smiles": "CCOC(=O)N1CCN(Cc2nc(N)nc(Nc3ccc(C)cc3)n2)CC1", "Potency": "inactive"}
{"smiles": "Cc1ccc(NC(=S)N(CCCN2CCC(C)CC2)Cc2ccco2)cc1", "Potency": "inactive"}
{"smiles": "CCn1c(-c2ccncc2)n[nH]c1=S", "Potency": "11.2 µM (active)"}
{"smiles": "COc1cc(C(=O)NCc2cc3cc(Cl)ccc3n2C)cc(OC)c1OC", "Potency": "inactive"}
{"smiles": "Cc1ccsc1C(=O)N/N=C/c1ccc([N+](=O)[O-])cc1", "Potency": "inactive"}
{"smiles": "CC(=O)NC(=O)c1ccccc1O", "Potency": "inactive"}
{"smiles": "CCc1ccc(/C=N/NC(=O)c2ccc(OC3CCCC3)cc2)s1", "Potency": "11.2 µM (active)"}
{"smiles": "Fc1cccc2ncnc(OCc3ccccc3)c12", "Potency": "inactive"}
{"smiles": "Cc1ccc(NS(=O)(=O)c2ccc(C(C)(C)C)cc2)cn1", "Potency": "inactive"}
{"smiles": "CCOC(=O)c1cccc(NC(=O)C2CCN(c3ncnc4c3nc3n4CCCCC3)CC2)c1", "Potency": "inactive"}
{"smiles": "Cc1cc(C(=O)CSc2nc(N)cc(=O)[nH]2)c(C)n1CCc1ccc(Cl)cc1", "Potency": "inactive"}
{"smiles": "CCOc1ccccc1NC(=S)N1CCN(c2cccc(C)c2C)CC1", "Potency": "4.47 µM (active)"}
{"smiles": "COCc1cc(C)n(CC(=O)NCC2CCCO2)c(=O)c1C#N", "note": "(centres undefined)", "Potency": "inactive"}
{"smiles": "Cc1ccc(-n2c(C)cc(/C=N\\NC(=O)CC(=O)NC(C)C)c2C)cc1", "Potency": "inactive"}
{"smiles": "O=C(NCCCN1CCOCC1)c1cc(-c2ccccc2F)no1", "Potency": "inactive"}
{"smiles": "Cc1nnc2n1N=C(c1ccccc1)CS2", "Potency": "inactive"}
{"smiles": "CC1CCN(c2ccc(C(=O)NCc3ccc4c(c3)OCO4)cc2[N+](=O)[O-])CC1", "Potency": "inactive"}
{"smiles": "COc1cccc(NC(=S)NCCCN2CCOCC2)c1", "Potency": "inactive"}
{"smiles": "COc1cccc(C(=O)NCCSc2ccc(Br)cc2)c1", "Potency": "inactive"}
{"smiles": "O=C(N/N=C/c1sc(N2CCCCC2)nc1-c1cccs1)c1cccnc1", "Potency": "10 µM (active)"}
{"smiles": "Cc1ccccc1C(=O)NC(=S)Nc1ccc(N2CCN(C(=O)c3ccccc3)CC2)cc1", "Potency": "5.62 µM (active)"}
{"smiles": "CCn1c(=O)cc(O)c2ccccc21", "Potency": "inactive"}
{"smiles": "O=C(NC1CCCCCCC1)c1cccs1", "Potency": "inactive"}
{"smiles": "CCN(CC)CCn1c(/N=C/c2cc(Br)ccc2O)nc2ccccc21", "Potency": "6.31 µM (active)"}
{"smiles": "Cc1ccc(S(=O)(=O)Nc2nc(C)cc(N/N=C/c3ccc(O)cc3)n2)cc1", "Potency": "inactive"}
{"smiles": "CC(=O)NCC(=O)N1CCC(n2nccc2NC(=O)CCCc2ccccc2)CC1", "Potency": "inactive"}
{"smiles": "CC(C)c1ccc(S(=O)(=O)NC2CCCC2)cc1", "Potency": "inactive"}
{"smiles": "CC(C)(C)c1ccc(CCC2OCC(CN3CCOCC3)O2)cc1", "note": "(centres undefined)", "Potency": "4.47 µM (active)"}
{"smiles": "CCCOc1ccc(Cc2c(Cl)nc(SC)nc2NC)cc1", "Potency": "7.08 µM (active)"}
{"smiles": "COc1cccc(CNC(=O)CCCC(=O)Nc2cccc([N+](=O)[O-])c2)c1", "Potency": "inactive"}
{"smiles": "CCCCCNC(=O)Cc1ccc(OC)cc1", "Potency": "inactive"}
{"smiles": "CC(C)(C)c1ccc(Cn2nnc3c(=O)[nH]c(C4CCCN(C(=O)c5ccco5)C4)nc32)cc1", "note": "(centres undefined)", "Potency": "inactive"}
{"smiles": "CCCCc1nc2cc(C(=O)N3CCCCC3CCO)ccc2o1", "note": "(centres undefined)", "Potency": "inactive"}
{"smiles": "CC(c1ccccn1)N(C)C(=O)c1ccc2nc(Cc3cccc(Cl)c3)oc2c1", "note": "(centres undefined)", "Potency": "inactive"}
{"smiles": "O=S(=O)(ON(c1ccccc1)S(=O)(=O)c1ccccc1)c1ccccc1", "Potency": "inactive"}
{"smiles": "Cc1ccc(N=Nc2c(C)[nH]n(-c3ccccc3)c2=O)cc1", "Potency": "inactive"}
{"smiles": "O=C(Nc1ccc(S(=O)(=O)N2CCOCC2)cc1)c1ccc2ncsc2c1", "Potency": "inactive"}
{"smiles": "COc1ccc(CN2C3CCCC2CC(NC(=O)c2cccc(F)c2)C3)cc1", "note": "(centres undefined)", "Potency": "inactive"}
{"smiles": "CCn1ccnc1CN1CCCC(C(=O)c2ccc3c4c(cccc24)CC3)C1", "note": "(centres undefined)", "Potency": "4.47 µM (active)"}
{"smiles": "O=C(c1ccco1)N1CCN(C(=O)c2cc(-c3ccccc3F)no2)CC1", "Potency": "inactive"}
{"smiles": "COc1ccc(CNC(=O)C2CCN(S(=O)(=O)c3ccc(SC)cc3)CC2)cc1", "Potency": "inactive"}
{"smiles": "O=C(CCC(=O)N/N=C/c1ccc(Br)o1)N/N=C/c1ccc(Br)o1", "Potency": "inactive"}
{"smiles": "CCOc1ccc(C(=O)NC(=S)Nc2ccc(NC(=O)C(C)C)cc2)cc1[N+](=O)[O-]", "Potency": "inactive"}
{"smiles": "Cc1ccnc(N2C(=O)c3ccccc3C2Nc2ccc3c(c2)OCCO3)c1", "note": "(centres undefined)", "Potency": "inactive"}
{"smiles": "Cc1ccc(C2CCN(C(=S)Nc3cccc(Cl)c3)C2)cc1", "note": "(centres undefined)", "Potency": "12.6 µM (active)"}
{"smiles": "NS(=O)(=O)c1ccc(CCNS(=O)(=O)c2cccc3cccnc23)cc1", "Potency": "inactive"}
{"smiles": "CC1CCN(S(=O)(=O)c2ccc(NC(=O)C3CC(=O)N(c4ccccc4)C3)cc2)CC1", "note": "(centres undefined)", "Potency": "inactive"}
{"smiles": "COc1ccc(/C=N/Nc2cc(N3CCOCC3)nc(C)n2)c(OC)c1", "Potency": "inactive"}
{"smiles": "O=C(CSc1ccc(-c2ccccn2)nn1)Nc1ccccc1", "Potency": "inactive"}
{"smiles": "COc1cc(N=Cc2c(O)c3ccccc3oc2=O)c(OC)cc1Cl", "Potency": "inactive"}
{"smiles": "COc1cccc(CCNC(=O)c2cccc(NC(=O)C3=C(C)OCCS3)c2)c1", "Potency": "inactive"}
{"smiles": "COc1ccc(NC(=O)N2CCC(Cc3ccccc3)CC2)cc1", "Potency": "inactive"}
{"smiles": "COc1ccc(-c2cc(=O)oc3cc(OC(C)C(=O)Nc4ccc(CN5CCOCC5)cc4)ccc23)cc1", "note": "(centres undefined)", "Potency": "inactive"}
{"smiles": "Cc1n[nH]c(=O)n1-c1ccc(Oc2ccccc2)cc1", "Potency": "0.891 µM (active)"}
{"smiles": "CCc1ccccc1N(CC(=O)NCC1CCCO1)C(=O)CCC(=O)Nc1nccs1", "note": "(centres undefined)", "Potency": "inactive"}
{"smiles": "Cc1cc(N/N=C/c2ccccc2F)c2ccccc2n1", "Potency": "inactive"}
{"smiles": "CC(C)=CCCC(C)CN1CCC(n2nccc2NC(=O)c2ccccc2)CC1", "note": "(centres undefined)", "Potency": "inactive"}
{"smiles": "Cc1cc(NC(=O)CSc2nc(=O)cc(N)n2-c2ccc(F)cc2)no1", "Potency": "inactive"}
{"smiles": "Cc1c2c(nc3ccccc13)-c1cccc(=O)n1C2", "Potency": "8.91 µM (active)"}
{"smiles": "O=C(c1ccc(Oc2ccc(Cl)cc2)c([N+](=O)[O-])c1)N1CCCC1", "Potency": "inactive"}
{"smiles": "CN(C)c1ccc(-n2cccc2/C=C2/SC(=Nc3ccc(F)cc3)NC2=O)cc1", "Potency": "inactive"}
{"smiles": "O=C(c1ccccc1)N1CCC(CC2CC(c3ccc(Cl)cc3)=NO2)(C(=O)NCC2CCCCC2)CC1", "note": "(centres undefined)", "Potency": "inactive"}
{"smiles": "Cc1cc2nc(-c3ccc(NC(=O)c4cccnc4)cc3)oc2cc1C", "Potency": "inactive"}
{"smiles": "CC1COc2ccccc2N1C(=O)c1ccc(F)cc1", "note": "(centres undefined)", "Potency": "inactive"}
{"smiles": "CC(C)c1cc(C(=O)N/N=C/C(Br)=C/c2ccccc2)n[nH]1", "Potency": "inactive"}
{"smiles": "Cc1ccc(C(=O)NCCNC(=O)c2ccccc2)cc1", "Potency": "inactive"}
{"smiles": "COc1cc(/C=N/NC(=O)c2cccnc2)ccc1OC(=O)c1cccc(Br)c1", "Potency": "inactive"}
{"smiles": "C=CC(=O)c1ccc2ccccc2c1", "Potency": "0.708 µM (active)"}
{"smiles": "Cc1ccc(-c2cc(C(=O)N/N=C/C=C/c3ccco3)c3ccccc3n2)cc1C", "Potency": "4.47 µM (active)"}
{"smiles": "Cc1ccc2occ(/C=N/NC(=O)c3ccccc3C)c(=O)c2c1", "Potency": "inactive"}
{"smiles": "Nc1cc(N)nc(SCc2cccc(F)c2)n1", "Potency": "inactive"}
{"smiles": "Cc1ccn(CCC(=O)N2c3ccccc3CC2C)n1", "note": "(centres undefined)", "Potency": "inactive"}
{"smiles": "COc1ccc(N(C(=O)c2snc(C(N)=O)c2N)C(C(=O)NC2CCCC2)c2ccc(C)o2)c(OC)c1", "note": "(centres undefined)", "Potency": "inactive"}
{"smiles": "COc1ccc(Sc2nc(-c3ccccc3)ncc2OC)cc1", "Potency": "inactive"}
{"smiles": "O=C(CC1Nc2ccccc2NC1=O)Nc1ccccc1NC(=O)CC1Nc2ccccc2NC1=O", "note": "(centres undefined)", "Potency": "inactive"}
{"smiles": "COc1cc(NC(=O)Nc2ccc(C)cc2)cc([N+](=O)[O-])c1", "Potency": "inactive"}
{"smiles": "CCN(C(=O)COc1ccc(C(=O)c2ccccc2)cc1)c1ccccc1", "Potency": "inactive"}
{"smiles": "COc1cc(NS(=O)(=O)c2ccc(N=Cc3c(C)[nH]n(-c4ccccc4)c3=O)cc2)nc(OC)n1", "Potency": "inactive"}
{"smiles": "O=C(NC(=S)Nc1ccccc1N1CCCCC1)c1ccc(F)cc1", "Potency": "6.31 µM (active)"}
{"smiles": "Cc1nc2nc(SCC(=O)Nc3cccc(F)c3)[nH]c2cc1Br", "Potency": "inactive"}
{"smiles": "O=S(=O)(NC1CCCCC1N1CCN(c2ccccc2F)CC1)c1ccccc1", "note": "(centres undefined)", "Potency": "inactive"}
{"smiles": "COc1ccc(C(=O)O/N=C(\\N)Cc2ccc(Cl)cc2Cl)cc1OC", "Potency": "7.08 µM (active)"}
{"smiles": "COc1cc(/C=C/C2=CC(C)(C)NC(=S)N2)cc(OC)c1OC", "Potency": "12.6 µM (active)"}
{"smiles": "CCCc1ccc(OCCNC(=O)c2ccco2)cc1", "Potency": "inactive"}
{"smiles": "Cc1c(NC(=S)NCc2ccc(F)cc2)cccc1[N+](=O)[O-]", "Potency": "15.8 µM (active)"}
{"smiles": "Cc1cccc(S(=O)(=O)CC(=O)Nc2nc(-c3ccccc3)cs2)c1", "Potency": "inactive"}
{"smiles": "CCn1c(O)c(N=NC2=NC(=O)CS2)c2cc(C)ccc21", "Potency": "12.6 µM (active)"}
{"smiles": "COc1ccc(CCNC(=O)Cc2ccc(C)cc2)cc1OC", "Potency": "inactive"}
{"smiles": "O=C(Cc1ccccc1)N1N=C(c2ccncc2)CC1(O)C(F)(F)F", "note": "(centres undefined)", "Potency": "inactive"}
{"smiles": "COc1ccc(-n2ncc3c2CC(C)(C)CC3NC(=O)CCc2c(C)noc2C)cc1", "note": "(centres undefined)", "Potency": "inactive"}
{"smiles": "CCN1C(=S)N[C@@H](CCc2ccccc2)[C@H](C(=O)OC)[C@H]1C", "Potency": "inactive"}
{"smiles": "CC(C)CC(=O)NC(=S)Nc1cc(C(=O)O)ccc1Cl", "Potency": "inactive"}
{"smiles": "Cn1cncc1COC(=O)c1ccc(Cl)cc1", "Potency": "inactive"}
{"smiles": "Cn1c(-c2ccc(F)cc2)cnc1SCC(=O)NNC(=O)Cc1ccccc1", "Potency": "inactive"}
{"smiles": "C[C@H](NC(=O)OC(C)(C)C)c1nnc(SCC(N)=O)o1", "Potency": "inactive"}
{"smiles": "CCc1ccccc1NC1c2ccccc2C(=O)N1c1cccnc1", "note": "(centres undefined)", "Potency": "inactive"}
{"smiles": "COc1ccc(OCc2cc(C(=O)NCC3(C)COC3)no2)c(Cl)c1", "Potency": "inactive"}
{"smiles": "NC(=S)N/N=C/c1ccc([N+](=O)[O-])cc1", "Potency": "inactive"}
{"smiles": "COc1cc2c(cc1OC)/C(=C/C(=O)c1ccc(NC(C)=O)cc1)NCC2", "Potency": "inactive"}
{"smiles": "CSc1ccccc1NC(=O)c1ccc2c(c1)CCN2S(C)(=O)=O", "Potency": "inactive"}
{"smiles": "Cc1cccc2c1cnn2C(=O)CCC(=O)NC1CCCCC1", "Potency": "inactive"}
{"smiles": "O=C(CNC(=O)c1cccnc1)N/N=C/c1cccnc1", "Potency": "inactive"}
{"smiles": "CCN1CCN(CCNC(=O)c2ccc3c(c2)NC(=O)/C(=C\\c2ccc(OC)c(OC)c2)S3)CC1", "Potency": "inactive"}
